# Assay results reported in the supplement of paper PMC7156485.
# ± gives the standard deviation of the averaged measurements.
# Test system: HCC1569
# Assay: cell number relative to DMSO (% of DMSO); higher = more cells (less growth inhibition / toxicity)
# Conditions: concentration: 10 µM; 24 h
# How it was run: (§1)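 In 384-well plates holding 800 HCC1569 or TDF cells per well in RPMI with 10% FBS, compounds were tested at 10 µM for 24 h at 37 °C in triplicate. Fixation used 3.7% formaldehyde. Staining used a rabbit anti-H1.0 antibody with an AlexaFluor 647 secondary, plus DAPI. Each value, H1.0 nuclear intensity or cell number, is a median of replicates shown as percent of the plate control, and HCC1569 values were smoothed for positional effects.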
# 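Further: TDF denotes transformed human dermal fibroblasts of mesenchymal origin.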
row,SMILES,cell number
1,COc1ccc(C(=O)c2c(C)n(CCN3CCOCC3)c3cc(I)ccc23)cc1,85.1
2,CCN(CC)C(=O)NC1C=C2c3cccc4[nH]cc(c34)CC2N(C)C1.O=C(O)C=CC(=O)O (stereo not drawn) [R(+)-Lisuride hydrogen maleate],103
3,Cl.O=C1CC2OCC=C3CN4CCC56c7ccccc7N1C5C2C3CC46 (configuration not stated),103 ± 5.8
4,Cc1cc(O)c2c(=O)c3c(O)cc(O)c4c5c(O)cc(O)c6c(=O)c7c(O)cc(C)c8c1c2c(c34)c(c78)c65 [Hypericin],103 ± 2.1
5,"C[N+]1(C)C2CC(OC(=O)C(CO)c3ccccc3)CC1C1OC12.[Br-] (single isomer, unassigned; (-)) [(-)-Scopolamine methyl bromide]",104
6,O=c1[nH]c2ccccc2n1C1CCN(CCCC(c2ccc(F)cc2)c2ccc(F)cc2)CC1 [Pimozide],81.2 ± 11
7,CC12CCC3C(CCC4=C(O)C(=O)CCC43C)C1CCC2=O (configuration not stated) [Formestane],105
8,CCS(=O)(=O)Nc1cccc(C(=C2CCCCC2)c2cnc[nH]2)c1,99.6
9,NC(Cn1cc(I)c(=O)[nH]c1=O)C(=O)O (configuration not stated) [S-5-Iodowillardiine],107
10,C=CCN1CCC23c4c5ccc(O)c4OC2C(=O)CCC3(O)C1C5.Cl (configuration not stated) [Naloxone hydrochloride],104
11,O=[N+]([O-])c1ncc[nH]1 [Azomycin],100
12,CCCCCC(C=CC=CCCCCCCCC(=O)O)OO (configuration not stated),99.9
13,C=CCN1CCC23CCCCC2C1Cc1ccc(O)cc13.O=C(O)C(O)C(O)C(=O)O (configuration not stated) [Levallorphan tartrate],99.1
14,CC1OC1P(=O)([O-])[O-].[Na+].[Na+] (configuration not stated) [Phosphomycin disodium],100
15,CCOP(=O)(OCC)C(C)NC(=O)N(CCCl)N=O (configuration not stated),100
16,CCC(C(N)=O)N1CCCC1=O (configuration not stated) [Levetiracetam],102
17,CC1(CO)C(O)CCC2(C)C1CCC1CC3CC12CCC3(O)CO (configuration not stated) [Aphidicolin],79.6
18,"C=CC1CN2CCC1CC2C(O)c1ccnc2ccccc12 (single isomer, unassigned; (-)) [(-)-Cinchonidine]",100
19,Cl.NCC(O)c1ccc(O)cc1 (racemic),99.3
20,COC1=CC2C3Cc4ccc(OC)c(O)c4C2(CCN3C)CC1=O (configuration not stated) [Sinomenine],101
21,C[N+](C)(C)CCOC(=O)CBr.[Br-] [Bromoacetylcholine bromide],98.5
22,"COc1ccc2c(c1O)-c1c(OC)c(OC)cc3c1C(C2)N(C)CC3.Cl (single isomer, unassigned; (+)) [(+)-Isocorydine hydrochloride]",103
23,COc1cc2c(cc1OC)C(C)NCC2 (configuration not stated) [Salsolodine],105
24,COc1ccc(C(=O)OC2CC3CCC(C2)N3C)cc1OC (configuration not stated) [Convolvamine],105

# Test system: TDF
# Assay: as above
# Conditions: concentration: 10 µM; 24 h
# How it was run: as §1
row,SMILES,cell number
1,CN1CCC2(CCN3CCc4c(oc5ccccc45)C3C2)N(C)C1=O.Cl (configuration not stated),91
2,CN(c1nc2ccccc2s1)C1CCN(CC(O)COc2ccc(F)c(F)c2)CC1.Cl.Cl (configuration not stated),88.9
3,CCN(CCCl)Cc1ccccc1Br.Cl [DSP-4 hydrochloride],103
4,CP(=O)([O-])C1=CC[NH2+]CC1,98.6
5,CC=C(C)C(=O)OC1CCC2(C)C3CCC4C5(O)CC(O)C6(O)C(CN7CC(C)CCC7C6(C)O)C5(O)CC42OC13O (configuration not stated) [Cevadine],99.4
6,"CC(=O)[C@H]1CC[C@H]2[C@@H]3CC[C@H]4C[C@](C)(O)CC[C@]4(C)[C@H]3CC[C@]12C [(3alpha,5alpha)-3-hydroxy-3-methylpregnan-20-one]",93
7,CCCC[N+]1(C)C2CC(OC(=O)C(CO)c3ccccc3)CC1C1OC12 (configuration not stated) [Scopolamine N-butyl],111
8,CC(N)C(=O)OC(C)(C)Cc1ccc(Cl)cc1.Cl (configuration not stated) [Alaproclate hydrochloride],111
9,COc1cc2c(c(OC)c1OC)-c1ccc(SC)c(=O)cc1C(NC(C)=O)CC2 (configuration not stated) [Thiocolchicine],10.7
10,C=CCN1CC(C)N(C(c2ccc(C(=O)N(CC)CC)cc2)c2cccc(OC)c2)CC1C (configuration not stated),102
11,NC(=O)CI [Iodoacetamide],33.8
12,CC12C(=O)OC(=O)C1(C)C1CCC2O1 (configuration not stated) [Cantharidin],10.9 ± 0.21
13,C#CC1(O)CCC2C3CCC4=CC(=O)CCC4=C3C=CC21CC (configuration not stated) [Gestrinone],100
14,O.O=P1(N(CCCl)CCCl)NCCCO1 (configuration not stated) [Cyclophosphamide monohydrate],61.2
15,COc1ccc(C(=O)c2c(C)n(CCN3CCOCC3)c3cc(I)ccc23)cc1,82.3
16,CCN(CC)C(=O)NC1C=C2c3cccc4[nH]cc(c34)CC2N(C)C1.O=C(O)C=CC(=O)O (stereo not drawn) [R(+)-Lisuride hydrogen maleate],117
17,Cl.O=C1CC2OCC=C3CN4CCC56c7ccccc7N1C5C2C3CC46 (configuration not stated),102 ± 1.1
18,Cc1cc(O)c2c(=O)c3c(O)cc(O)c4c5c(O)cc(O)c6c(=O)c7c(O)cc(C)c8c1c2c(c34)c(c78)c65 [Hypericin],100 ± 2.6
19,"C[N+]1(C)C2CC(OC(=O)C(CO)c3ccccc3)CC1C1OC12.[Br-] (single isomer, unassigned; (-)) [(-)-Scopolamine methyl bromide]",98.8

row,SMILES,cell number
1,O=c1[nH]c2ccccc2n1C1CCN(CCCC(c2ccc(F)cc2)c2ccc(F)cc2)CC1 [Pimozide],90.7 ± 1.7
2,CC12CCC3C(CCC4=C(O)C(=O)CCC43C)C1CCC2=O (configuration not stated) [Formestane],98.1
3,CCS(=O)(=O)Nc1cccc(C(=C2CCCCC2)c2cnc[nH]2)c1,101
4,NC(Cn1cc(I)c(=O)[nH]c1=O)C(=O)O (configuration not stated) [S-5-Iodowillardiine],107
5,C=CCN1CCC23c4c5ccc(O)c4OC2C(=O)CCC3(O)C1C5.Cl (configuration not stated) [Naloxone hydrochloride],98.9
6,O=[N+]([O-])c1ncc[nH]1 [Azomycin],92.6
7,CCCCCC(C=CC=CCCCCCCCC(=O)O)OO (configuration not stated),108
8,C=CCN1CCC23CCCCC2C1Cc1ccc(O)cc13.O=C(O)C(O)C(O)C(=O)O (configuration not stated) [Levallorphan tartrate],118
9,CC1OC1P(=O)([O-])[O-].[Na+].[Na+] (configuration not stated) [Phosphomycin disodium],91.3
10,CCOP(=O)(OCC)C(C)NC(=O)N(CCCl)N=O (configuration not stated),80.1
11,CCC(C(N)=O)N1CCCC1=O (configuration not stated) [Levetiracetam],105
12,CC1(CO)C(O)CCC2(C)C1CCC1CC3CC12CCC3(O)CO (configuration not stated) [Aphidicolin],55.2
13,"C=CC1CN2CCC1CC2C(O)c1ccnc2ccccc12 (single isomer, unassigned; (-)) [(-)-Cinchonidine]",99.7
14,Cl.NCC(O)c1ccc(O)cc1 (racemic),106
15,COC1=CC2C3Cc4ccc(OC)c(O)c4C2(CCN3C)CC1=O (configuration not stated) [Sinomenine],95.5
16,C[N+](C)(C)CCOC(=O)CBr.[Br-] [Bromoacetylcholine bromide],122
17,"COc1ccc2c(c1O)-c1c(OC)c(OC)cc3c1C(C2)N(C)CC3.Cl (single isomer, unassigned; (+)) [(+)-Isocorydine hydrochloride]",107
18,COc1cc2c(cc1OC)C(C)NCC2 (configuration not stated) [Salsolodine],97.2
19,COc1ccc(C(=O)OC2CC3CCC(C2)N3C)cc1OC (configuration not stated) [Convolvamine],96.1
